Shown are actives, neighbours in structure and some others; about 4.1% of the full set was active somewhere.
Gli-Sufu antag = blocks Gli-Sufu signaling in a luciferase reporter | Sufu-KO-LIGHT fibroblasts, Gli luciferase reporter luminescence | inhibition, % at 5 µM | 340,000 compounds, 0.74% hits;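 active means inhibition above about 55%, limit read from the data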;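 further: 0% = DMSO-treated cells and 100% = wells with medium but no cells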
Mdm2 MdmX PPI = human Mdm2/MdmX binding inhibition | O15151+Q00987 | SaOS-2 split-luciferase Mdm2/MdmX complementation, luminescence | inhibition, % at 8 µM | 330,000 compounds, 3% hits;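 active means inhibition of at least 50% at 8 µM in the primary screen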
Target sequence (O15151 whole entry, looked up): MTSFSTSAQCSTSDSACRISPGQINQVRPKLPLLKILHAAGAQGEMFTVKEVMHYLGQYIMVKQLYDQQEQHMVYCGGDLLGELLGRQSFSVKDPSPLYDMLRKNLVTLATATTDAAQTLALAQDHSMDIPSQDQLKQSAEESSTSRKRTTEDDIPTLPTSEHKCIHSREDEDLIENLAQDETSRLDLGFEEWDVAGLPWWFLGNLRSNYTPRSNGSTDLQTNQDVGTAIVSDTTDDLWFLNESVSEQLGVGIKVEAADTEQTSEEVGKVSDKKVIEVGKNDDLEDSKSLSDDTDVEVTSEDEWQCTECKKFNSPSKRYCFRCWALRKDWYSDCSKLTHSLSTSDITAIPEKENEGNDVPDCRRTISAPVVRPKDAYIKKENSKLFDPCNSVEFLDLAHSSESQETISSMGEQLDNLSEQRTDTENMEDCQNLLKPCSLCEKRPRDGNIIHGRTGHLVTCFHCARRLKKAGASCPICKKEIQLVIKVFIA
Target sequence (Q00987 whole entry, looked up): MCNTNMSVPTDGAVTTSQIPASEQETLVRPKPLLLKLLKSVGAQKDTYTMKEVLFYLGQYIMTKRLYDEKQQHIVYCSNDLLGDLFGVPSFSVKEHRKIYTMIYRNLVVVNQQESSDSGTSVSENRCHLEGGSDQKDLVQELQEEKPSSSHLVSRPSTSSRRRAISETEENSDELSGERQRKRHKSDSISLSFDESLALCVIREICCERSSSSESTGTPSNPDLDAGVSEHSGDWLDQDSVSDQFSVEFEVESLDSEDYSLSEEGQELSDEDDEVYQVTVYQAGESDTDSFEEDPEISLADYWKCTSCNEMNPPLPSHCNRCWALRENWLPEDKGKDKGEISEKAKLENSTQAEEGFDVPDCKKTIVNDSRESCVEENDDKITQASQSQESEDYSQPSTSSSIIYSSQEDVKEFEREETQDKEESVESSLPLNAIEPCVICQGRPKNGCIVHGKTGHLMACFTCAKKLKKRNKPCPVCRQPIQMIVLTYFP
KLF5 inh = inhibitors of KLF5 expression; DLD-1 KLF5 promoter-luciferase reporter, luminescence; inhibition, % at 5 µM; 290,000 compounds, 0.23% hits;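 active means inhibition above a per-plate limit of that plate's mean compound inhibition plus 3 SD, cut at about 60% in these data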;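 further: 0% = DMSO wells and 100% = LY294002 at 200 µM; higher means less KLF5 promoter-driven luciferase light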
aSyn UTR inh = 5' untranslated region of α-synuclein, MLPCN primary screen; alpha-synuclein 5'UTR reporter, inhibitor activity; inhibition, % (tested at 7.5 µM); 300,000 compounds, 0.82% hits; AID 1813; in the data active means inhibition above about 60%; inconclusive means no clear call, values can overlap the other calls;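 further: H4 neuroglioblastoma cells stably carrying SNCA 5'UTR luciferase fusion; 0% = DMSO wells and 100% = positive control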
697 NFkB inh = inhibitors of the PMA/ionomycin-induced NF-kB reporter in 697 B cells; inhibition, % at 4 µM; 330,000 compounds, 0.33% hits; 697 B-cell NF-kB luciferase reporter, 16 h; AID 435022; in the data active means inhibition above about 35%
Jurkat NFkB inh = inhibitors of the PMA/ionomycin-induced NF-kB reporter in Jurkat cells; PMA/ionomycin-induced NF-kB luciferase reporter, luminescence; inhibition, % at 4 µM; 330,000 compounds, 0.53% hits; AID 435003; in the data active means inhibition above about 50%
Mdm2-MdmX conf = confirmation of human Mdm2/MdmX interaction inhibitors. shares compounds with Mdm2 MdmX PPI. Mdm2-MdmX binding, luminescent assay. inhibition, % at 8 µM. 10,000 compounds, 55% hits. AID 489028; in the data active means inhibition above about 40%
Full FLuc ctr = counter-screen for Mdm2/MdmX inhibitors: full-length luciferase | SaOS-2 full-length luciferase counterscreen, luminescence | 6,200 compounds, 77% hits | shares compounds with Mdm2 MdmX PPI | AID 504607 | inhibition, % at 8 µM;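 active means mean inhibition at 8 µM reaching about 37%, which flags the compound as non-specific, limit read from the data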;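 further: p53-null SaOS-2 cells with luciferase driven by a doxycycline-inducible promoter; compound on cells about two nights before reading with doxycycline added after day one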
Active calls of the source: *; ? = inconclusive; / = not tested or not shown.

SMILES | Gli-Sufu antag | Mdm2 MdmX PPI | KLF5 inh | aSyn UTR inh | 697 NFkB inh | Jurkat NFkB inh | Mdm2-MdmX conf | Full FLuc ctr
Cc1ccc(C(=O)C(c2ccccc2)N2Cc3ccccc3C2=N)cc1 (stereo not given) | 56* | 79* | -6 | -13 | -20 | 2 | 18 | /
O=C(Cc1ccc(S(=O)(=O)N2CCOCC2)s1)Nc1cc(C(F)(F)F)cc(C(F)(F)F)c1 | 2 | 56* | / | / | 19 | -4 | 1 | /
COc1ccc(C(=O)/C=C/c2cc(OC)c(O)c(OC)c2)c(F)c1 | 0 | 51* | -34 | -48 | -9 | -10 | 30 | /
CC1CN(CC(=O)Nc2nc3ccccc3s2)CC(C)O1 (stereo not given) | -9 | -15 | -24 | -18 | -16 | -3 | / | /
Cc1ccc(NC(=O)c2cnc(N3CCN(c4ccccn4)CC3)c3ccccc23)c(Br)c1 | 33 | / | 10 | 5 | / | / | / | /
CC1CCCCC1N(C)C1CCN(C(=O)CNC(=O)/C=C/c2cccc(Cl)c2)CC1 (stereo not given) | 20 | 53* | -70 | 41 | -56 | 39 | 52* | 92*
CCOc1ccc(C(C(=O)NCC2CCCO2)N(Cc2cccs2)C(=O)c2snc(C(N)=O)c2N)cc1 (stereo not given) | 8 | 50* | 16 | 13 | 30 | 22 | 51* | 78*
N#CC1=C(N)Oc2cc(N)ccc2C1c1ccc(F)cc1F (stereo not given) | -18 | 59* | -13 | -17 | -18 | 20 | 15 | /
Cc1ccc2nc(NC(=O)c3cc(-c4ccco4)nc4ccccc34)sc2c1 | -7 | 61* | -11 | 9 | -18 | -7 | 31 | /
Cc1nnc(SCC(=O)Nc2ccc([N+](=O)[O-])cc2)n1CC1CCCO1 (stereo not given) | -4 | -2 | -9 | 0 | 10 | 4 | / | /
Cc1cccc2c(N=O)c(O)n(CCc3ccccc3)c12 | -14 | 28 | -24 | 29 | -12 | 18 | / | /
CC(=O)Nc1nc(C2CC2)cc(-c2ccccc2)c1C#N | 14 | 20 | -21 | 34 | 15 | 24 | / | /
Nc1nn2cc(-c3ccc(Br)cc3)nc2c2ccccc12 | -63 | -121 | -96 | -165 | -90 | -91 | / | /
COC(=O)CNC(=O)c1ccc(F)cc1 | 2 | -6 | -1 | -18 | 4 | -7 | / | /
C=CCn1c(SCC(=O)Nc2ccc(N3CCOCC3)cc2)nc2ccccc2c1=O | 5 | 13 | -32 | 18 | 1 | 16 | / | /
CCc1nccn1CCC(=O)NC1CC(C)(C)Cc2c1cnn2-c1cccc(F)c1 (stereo not given) | 13 | 31 | -11 | -14 | -15 | 7 | / | /
CCCCN(CC)CCCNC(=S)Nc1ccc2nc(N3CCN(CC)CC3)cc(C)c2c1 | -2 | 45 | -2 | -56 | 7 | -41 | / | /
CCCC[C@H](CN[C@@H](CNC)[C@H](C)CC)NCCC12CCC(CC1)C2 | 29 | 98* | -22 | -43 | 1 | 39 | 98* | 50*
CCCCc1ccc(NC(=O)CSc2nc(=O)n(CCN(CC)CC)c3c2CCCC3)cc1 | 19 | 87* | / | 0 | -13 | 14 | 54* | 62*
CN(CC(=O)Nc1ccc(Cl)c(C(F)(F)F)c1)C(=O)CCc1nc2ccccc2c(=O)[nH]1 | -2 | 54* | / | / | -11 | -19 | 24 | /
CCN(CC)C(=O)c1sc(N)c(C(=O)OC(C)C)c1C | 9 | 4 | 5 | -17 | 1 | 3 | / | /
Cc1ccc2c(c1)c1c3n2CCN(C(=O)CCl)C3CCC1 (stereo not given) | 9 | 51* | -50 | 7 | 11 | -2 | 18 | 92*
CN(C)CC/C=C1\c2ccccc2Sc2cc(F)c(Cl)cc21 | 14 | 66* | / | -4 | 12 | 12 | 28 | 78*
CCOc1ccccc1CNC(=O)C1CCCN(c2nc3ccccc3o2)C1 (stereo not given) | / | / | -24 | / | / | / | / | /
COc1cccc(Cl)c1NC(=O)N1CCN(c2cc(C)nc3ccccc23)CC1 | 40 | 55* | -4 | 3 | 19 | 20 | 24 | /
SMILES | Gli-Sufu antag | Mdm2 MdmX PPI | KLF5 inh | aSyn UTR inh | 697 NFkB inh | Jurkat NFkB inh | Mdm2-MdmX conf | Full FLuc ctr
COCC(=O)Nc1cc(C)cn(Cc2ccccc2Cl)c1=O | -9 | -6 | -32 | -10 | -8 | -20 | / | /
O=c1c(O[C@@H]2O[C@H](CO)[C@@H](O)[C@H](O)[C@H]2O)c(-c2ccc(O)c(O)c2)oc2cc(O)cc(O)c12 | / | 52* | -19 | 7 | 0 | -1 | 15 | /
Cc1ccc(/C=C/S(=O)(=O)NCCC(=O)NCc2ccc(F)cc2)cc1 | 3 | 8 | / | / | 19 | 4 | / | /
CCc1ccc(/C=C2\SC(=S)N(CCC(=O)N3CCN(C)CC3)C2=O)cc1 | 9 | 40 | -10 | -12 | -23 | 13 | / | /
COc1cc(-c2cc(C(=O)N(C)Cc3ccccc3)c3ccccc3n2)cc(OC)c1OC | 20 | 62* | -2 | -1 | 24 | -11 | 46* | 76*
Cc1ccc(S(=O)(=O)CCc2nnc(NC(=O)CCl)s2)cc1C | 3 | 75* | -27 | -55 | 22 | -2 | 11 | /
CC(=O)Nc1cccc(-c2cnc(N)c(C(=O)c3cccnc3)n2)c1 | -6 | 90* | / | / | -45 | 21 | 93* | 54*
CCc1nn(CCCC(=O)N2CCN(c3cccc(C)c3C)CC2)c(=O)c2cc3occc3n12 | 15 | 93* | -34 | 23 | -16 | 20 | 61* | 78*
Cc1ccc2[nH]c(O)c(N=Nc3nc4ccccc4s3)c2c1 | -5 | 68* | -14 | 1 | -13 | -15 | 55* | 47*
CC(C)CC(NC(N)=O)C(=O)NCCc1ccc(Cl)cc1 (stereo not given) | 3 | 29 | -31 | -31 | -5 | -11 | / | /
O=C(O)CC1S/C(=N/N=C/C=C/c2ccccc2)NC1=O (stereo not given) | -5 | 6 | -32 | -7 | -2 | -7 | / | /
O=C(NCCS(=O)(=O)c1ccc(Br)cc1)c1ccc(Cl)cc1Cl | -15 | 15 | -9 | 6 | 1 | 12 | / | /
Cc1c(CCOC(=O)C23CC4CC(CC(C4)C2)C3)sc[n+]1Cc1ccccc1 | 9 | 7 | 6 | -7 | -20 | -11 | / | /
FC(F)(F)c1cccc(NC(=S)NCc2ccc(Cl)cc2)c1 | -1 | 83* | 11 | 4 | -8 | 2 | 22 | /
O=C(COc1ccc(Cl)cc1Cl)N/N=C1\CCCc2ccccc21 | 0 | 13 | 11 | -4 | 1 | -9 | / | /
COc1ccc(S(=O)(=O)N2CCOCC2)cc1NC(=O)COC(=O)c1[nH]c(C)c(C(C)=O)c1C | 5 | 33 | / | / | 14 | 13 | / | /
CCc1ccc(Nc2n[n+](-c3ccccc3)c(-c3ccc(N(CC)CC)cc3)s2)cc1 | 19 | 87* | -45 | -19 | -68 | -4 | 53* | 44*
c1ccc(CNc2c(-c3cccc(SC4CCCCC4)c3)nc3ccccn23)cc1 | 29 | 71* | / | / | -19 | -15 | -1 | /
